The text below walks through data of PubChem BioAssay (NCATS).

Test [1] can be described thus: qHTS Assay for Identifying Gametocytocidal Compounds (AID 743244; active means well fitted curve in the direction sought with a large enough effect;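 further: on the % scale 0 is the no-effect control and ±100 the full control effect; actives lower the fluorescent signal which means gametocytes are killed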). The note with it: P. falciparum 3D7 stage III-V gametocytes, alamarBlue, 72 h; max response: stronger effect = lower value. The method in brief: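 A resazurin-based viability read-out was applied to mature P. falciparum gametocytes: 72 h compound treatment, then 24 h dye incubation, with falling fluorescence signalling gametocytocidal effect.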
A general note: In qHTS, concentration-response curves come from the screen itself.

A short description of test [2]: qHTS profiling of the MIPE4 collection as inhibitors of Plasmodium falciparum (3D7) proliferation (AID 743344).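 Further: scaled between DMSO vehicle wells and 0.29 µM artemisinin as full inhibition.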 The note with it: P. falciparum 3D7 in erythrocytes, SYBR Green DNA fluorescence, 72 h; at 28.5 µM (top of the series) unless noted. The gist of the method: (§1)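 Parasite DNA was quantified by SYBR Green I fluorescence (ex 485, em 535 nm) after overnight lysis in saponin/Triton buffer at room temperature. Cultures at 0.3% parasitemia and 2.5% hematocrit were first exposed to compound for 72 h at 37 C; signals were normalised to artemisinin (0.29 uM) and vehicle wells.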

Test [3] can be described thus: qHTS profiling of the MIPE4 collection as inhibitors of Plasmodium falciparum (DD2) proliferation (AID 743345). The note with it: P. falciparum Dd2 in erythrocytes, SYBR Green DNA, 72 h; at 28.5 µM (top of the series) unless noted. The gist of the method: as §1
Test [4] in a line: qHTS profiling of the MIPE4 collection as inhibitors of Plasmodium falciparum (DD2) proliferation (Rep 2) (AID 743346). The note with it: P. falciparum Dd2 in erythrocytes, SYBR Green DNA, 72 h; at 28.5 µM (top of the series) unless noted. The gist of the method: as §1
The nature of test [5]: qHTS profiling of the MIPE4 collection as inhibitors of Plasmodium falciparum (HB3) proliferation (AID 743347).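 Further: plate controls were DMSO vehicle wells for no effect and artemisinin wells for full effect.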 The note with it: P. falciparum HB3 in erythrocytes, SYBR Green DNA, 72 h; at 28.5 µM (top of the series) unless noted. The method in brief:
as §1

Results filed as inconclusive are left out. The source made the active and inactive calls. Unless noted, how the calls were made is not given here.

Take `CC[C@H](NC(C)C)[C@H](O)c1ccc(O)c2[nH]c(=O)ccc12`: in test [1], the max response was 0.956% (inactive). The molecule further registered a parasite growth, % of DMSO control in test [2] of 96.3%. Also, the parasite growth remaining, % of DMSO control (lower = more inhibition) in test [3] turned out to be 107%. For the same molecule, the parasite growth, % of control (lower = inhibition) in test [4] is 92.5%. In test [5], this molecule returned a growth, % of control of 96.3%.
As for `CNC1CCCN(c2c(F)cc3c(=O)c(C(=O)O)cn(C4CC4)c3c2OC)C1` (stereo not drawn), the max response in test [1] is -8.7% (inactive). This molecule also gave a parasite growth, % of DMSO control in test [2] of 20.4%. Moreover, the parasite growth remaining, % of DMSO control (lower = more inhibition) in test [3] was 11.8%. Also, in test [4], the parasite growth, % of control (lower = inhibition) came out at 8.93%.
For the molecule `COc1ccccc1OCC(O)COC(N)=O` (stereo not drawn), the max response in test [1] is -1.63% (inactive). This molecule gave a parasite growth, % of DMSO control in test [2] of 94.6%. Besides, the parasite growth remaining, % of DMSO control (lower = more inhibition) in test [3] was 96.9%. The parasite growth, % of control (lower = inhibition) in test [4] came to 142%. Besides, the growth, % of control in test [5] turned out to be 111%.
For `CCn1cc(C(=O)O)c(=O)c2cc(F)c(N3CCN(C)CC3)cc21`, in that order: 4.94% (inactive), 206%, 70.5%, 52.8% and 370%.
As for `CC(C)(C)C(=O)OCOP(=O)(COCCn1cnc2c(N)ncnc21)OCOC(=O)C(C)(C)C`, the max response in test [1] was 4.48% (inactive). Further, the parasite growth, % of DMSO control in test [2] stood at 68.2%. Moreover, the parasite growth remaining, % of DMSO control (lower = more inhibition) in test [3] was 96.8%. In addition, the parasite growth, % of control (lower = inhibition) in test [4] amounted to 97.4%. Besides, the growth, % of control in test [5] is 82.4%.
For `CCN[C@H]1C[C@H](C)S(=O)(=O)c2sc(S(N)(=O)=O)cc21` the same measures were 4.01% (inactive), 93.1%, 19.2%, 117% and 103%.
Consider `COc1ccc2c(c1)c(CC(=O)OCC(=O)O)c(C)n2C(=O)c1ccc(Cl)cc1`, for which, in test [1], the max response is -13.1% (inactive). Further, in test [2], the parasite growth, % of DMSO control was found to be 78.3%. For the same molecule, the parasite growth remaining, % of DMSO control (lower = more inhibition) in test [3] was 104%. In addition, the parasite growth, % of control (lower = inhibition) in test [4] is 68.6%. This molecule came in with a growth, % of control in test [5] of 80.2%.
For `CCOC(=O)[C@H](CCc1ccccc1)N[C@H]1CS[C@H](c2cccs2)CN(CC(=O)O)C1=O`, in that order: 3.7% (inactive), 5.73%, 58.9%, 6.49% and 6.02%.
`CNNCc1ccc(C(=O)NC(C)C)cc1`: the max response in test [1] is -5.75% (inactive). The same molecule came in with a parasite growth, % of DMSO control in test [2] of 72.9%. Also, the parasite growth remaining, % of DMSO control (lower = more inhibition) in test [3] amounted to 93.3%. For the same molecule, in test [4], the parasite growth, % of control (lower = inhibition) was 68.8%. The molecule also gave a growth, % of control in test [5] of 68.9%.
For `O=S(=O)(O)CCS`, the max response in test [1] was -4.29% (inactive). The same molecule yielded a parasite growth, % of DMSO control in test [2] of 87.9%. Moreover, the parasite growth remaining, % of DMSO control (lower = more inhibition) in test [3] is 108%. The parasite growth, % of control (lower = inhibition) in test [4] came to 78.8%. Further, in test [5], the growth, % of control stood at 66.6%.
For the molecule `O=C(O)c1ccc(-n2nc(-c3ccccc3O)nc2-c2ccccc2O)cc1`, in test [1], the max response was -16.4% (inactive). The molecule also displayed a parasite growth, % of DMSO control in test [2] of 50.5%. For the same molecule, the parasite growth remaining, % of DMSO control (lower = more inhibition) in test [3] turned out to be 107%. Moreover, the parasite growth, % of control (lower = inhibition) in test [4] stood at 34.2%. In test [5], this molecule yielded a growth, % of control of 94.6%.
For the molecule `CC(C)C1CCC(C(=O)N[C@H](Cc2ccccc2)C(=O)O)CC1` (stereo partly drawn), in test [1], the max response is 6.84% (inactive). Further, the parasite growth, % of DMSO control in test [2] was 87.2%. Further, the parasite growth remaining, % of DMSO control (lower = more inhibition) in test [3] was found to be 118%. In addition, the parasite growth, % of control (lower = inhibition) in test [4] was 109%. The same molecule came in with a growth, % of control in test [5] of 85.4%.
For `C[C@@H]1C[C@H]2[C@@H]3CCC4=CC(=O)C=C[C@]4(C)[C@@]3(Cl)[C@@H](O)C[C@]2(C)[C@@]1(OC(=O)c1ccco1)C(=O)CCl` the same measures were 3.64% (inactive), 5.2%, 7.88%, 10.6% and 6.95%.
For `O=C(O)CSCC(=O)NC1CCSC1=O` (stereo not drawn) the same measures were -6.62% (inactive), 102%, 139%, 124% and 99.2%.
For `CCCc1cc(C(N)=S)ccn1`, in that order: 4.17% (inactive), 6.05%, 65.8%, 14% and 6.05%.
Regarding `CC(C)(Sc1cc(C(C)(C)C)c(O)c(C(C)(C)C)c1)Sc1cc(C(C)(C)C)c(O)c(C(C)(C)C)c1`, the max response in test [1] is -1.03% (inactive). The molecule also came in with a parasite growth, % of DMSO control in test [2] of 23.4%. Moreover, the parasite growth remaining, % of DMSO control (lower = more inhibition) in test [3] was 26.6%. Besides, in test [4], the parasite growth, % of control (lower = inhibition) worked out at 24.6%. In test [5], this molecule came in with a growth, % of control of 19.1%.
Take `O=P(O)(O)C(O)(Cc1cccnc1)P(=O)(O)O`: in test [1], the max response was 8.36% (inactive). Further, in test [2], the parasite growth, % of DMSO control is 71.4%. Further, the parasite growth remaining, % of DMSO control (lower = more inhibition) in test [3] is 99.5%. Further, in test [4], the parasite growth, % of control (lower = inhibition) came to 80.5%. This molecule showed a growth, % of control in test [5] of 100%.
For `CCCOc1ccc(C(=O)OCCN(CC)CC)cc1N`, in that order: 14.8% (inactive), 100%, 88.7%, 111% and 63.6%.
In the case of `CCn1cc(C(=O)O)c(=O)c2cc(F)c(N3CCNCC3)nc21`, the max response in test [1] is 0.203% (inactive). In addition, in test [2], the parasite growth, % of DMSO control is 35.6%. The parasite growth remaining, % of DMSO control (lower = more inhibition) in test [3] stood at 56.4%. Also, the parasite growth, % of control (lower = inhibition) in test [4] is 53.9%. This molecule also had a growth, % of control in test [5] of 56.4%.
`Cn1nnc2c(C(N)=O)ncn2c1=O`: in test [1], the max response was -7.58% (inactive). In test [2], this molecule displayed a parasite growth, % of DMSO control of 97.2%. Also, in test [3], the parasite growth remaining, % of DMSO control (lower = more inhibition) stood at 86.5%. For the same molecule, the parasite growth, % of control (lower = inhibition) in test [4] came out at 120%. Moreover, the growth, % of control in test [5] was 98.2%.
For `CCOC(=O)c1ccc(OC(=O)CCCCCN=C(N)N)cc1`, in that order: -8.62% (inactive), 93%, 89.5%, 118% and 80.6%.
For `CNS(=O)(=O)Cc1ccc2[nH]cc(CCN(C)C)c2c1`, in that order: 0.507% (inactive), 64.4%, 70.9%, 75.7% and 17.2%.
For `COc1cc(NS(=O)(=O)c2ccc(N)cc2)nc(OC)n1` the same measures were 22.6% (inactive), 39.3%, 96.8%, 87.6% and 91%.
Regarding `CN(C)CCc1c[nH]c2ccc(C[C@H]3COC(=O)N3)cc12`, the max response in test [1] is -7.68% (inactive). The molecule also came in with a parasite growth, % of DMSO control in test [2] of 107%. Further, in test [3], the parasite growth remaining, % of DMSO control (lower = more inhibition) turned out to be 92.5%. Moreover, the parasite growth, % of control (lower = inhibition) in test [4] was 73.2%. This molecule displayed a growth, % of control in test [5] of 91.4%.
Regarding `CN1CCCC(n2nc(Cc3ccc(Cl)cc3)c3ccccc3c2=O)CC1` (stereo not drawn), in test [1], the max response was 32.9% (inactive). Besides, in test [2], the parasite growth, % of DMSO control worked out at 5.72%. For the same molecule, in test [3], the parasite growth remaining, % of DMSO control (lower = more inhibition) worked out at 14%. Moreover, the parasite growth, % of control (lower = inhibition) in test [4] is 7.67%.
Turning to `Cc1nnc(C(=O)NC(C)(C)c2nc(C(=O)NCc3ccc(F)cc3)c(O)c(=O)n2C)o1`, the max response in test [1] is 3.93% (inactive). This molecule showed a parasite growth, % of DMSO control in test [2] of 83.6%. Further, the parasite growth remaining, % of DMSO control (lower = more inhibition) in test [3] is 91.4%. Besides, in test [4], the parasite growth, % of control (lower = inhibition) was determined as 81.9%. In test [5], this molecule registered a growth, % of control of 79.5%.
For the molecule `COC(=O)Nc1nc2ccc(C(=O)c3ccccc3)cc2[nH]1`, in test [1], the max response is -6.13% (inactive). The parasite growth, % of DMSO control in test [2] amounted to 61.1%. Further, the parasite growth remaining, % of DMSO control (lower = more inhibition) in test [3] is 97.7%. The parasite growth, % of control (lower = inhibition) in test [4] came out at 71%. Besides, the growth, % of control in test [5] is 84.4%.
Turning to `COc1cccc(N(C)C(=S)Oc2ccc3c(c2)CCCC3)n1`, the max response in test [1] was -0.766% (inactive). The parasite growth, % of DMSO control in test [2] was 47.9%. Also, in test [3], the parasite growth remaining, % of DMSO control (lower = more inhibition) turned out to be 82.7%. In addition, the parasite growth, % of control (lower = inhibition) in test [4] turned out to be 34.5%. In addition, the growth, % of control in test [5] is 24.4%.
